# Measured values taken from PMC4336329 (PLoS ONE, 2015).
# Out of some 310,000 compounds screened, about 14,000 (4.5%) showed an effect of 50% or more. The effect is printed as a negative number. The full list was thinned out, with strong results kept by preference.
# Target: human ether-à-go-go-related gene (hERG) potassium channel (human, UniProt Q12809)
# Experiment: primary screen, population patch clamp on CHO cells stably expressing hERG; higher = less effect of the substance
# 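Note: peak tail current of the secondary pulse compared with the same well before compound.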
# Sequence of human ether-à-go-go-related gene (hERG) potassium channel (Q12809 whole entry, looked up): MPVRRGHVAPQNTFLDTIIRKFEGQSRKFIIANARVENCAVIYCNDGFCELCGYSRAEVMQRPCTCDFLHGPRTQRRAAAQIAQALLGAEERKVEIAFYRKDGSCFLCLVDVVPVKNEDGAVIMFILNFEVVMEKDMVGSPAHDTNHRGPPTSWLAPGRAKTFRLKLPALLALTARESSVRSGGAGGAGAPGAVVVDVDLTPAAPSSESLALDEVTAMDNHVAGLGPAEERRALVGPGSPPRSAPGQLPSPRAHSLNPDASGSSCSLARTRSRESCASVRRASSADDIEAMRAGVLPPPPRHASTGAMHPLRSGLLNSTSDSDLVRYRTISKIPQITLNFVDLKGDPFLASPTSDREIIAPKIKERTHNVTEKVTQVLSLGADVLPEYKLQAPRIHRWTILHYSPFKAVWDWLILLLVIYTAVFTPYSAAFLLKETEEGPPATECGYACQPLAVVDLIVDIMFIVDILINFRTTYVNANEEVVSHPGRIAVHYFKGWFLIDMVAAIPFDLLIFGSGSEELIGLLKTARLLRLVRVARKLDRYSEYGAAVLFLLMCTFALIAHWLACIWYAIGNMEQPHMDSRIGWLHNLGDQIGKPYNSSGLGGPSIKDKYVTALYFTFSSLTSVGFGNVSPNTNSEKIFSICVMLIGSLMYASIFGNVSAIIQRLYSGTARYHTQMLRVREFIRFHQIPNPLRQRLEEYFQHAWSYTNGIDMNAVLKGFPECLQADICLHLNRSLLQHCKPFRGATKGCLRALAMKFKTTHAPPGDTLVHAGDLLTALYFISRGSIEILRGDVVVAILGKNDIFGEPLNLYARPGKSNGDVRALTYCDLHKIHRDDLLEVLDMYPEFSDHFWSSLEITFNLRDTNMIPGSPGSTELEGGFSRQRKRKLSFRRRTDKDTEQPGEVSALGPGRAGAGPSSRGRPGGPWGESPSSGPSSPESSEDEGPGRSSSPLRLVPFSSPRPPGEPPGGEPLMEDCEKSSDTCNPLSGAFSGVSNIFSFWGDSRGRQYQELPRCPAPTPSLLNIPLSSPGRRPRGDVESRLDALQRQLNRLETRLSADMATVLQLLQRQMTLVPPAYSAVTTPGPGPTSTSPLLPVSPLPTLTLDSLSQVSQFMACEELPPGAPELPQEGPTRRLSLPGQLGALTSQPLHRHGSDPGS
row,Compound,"hERG current change (%, negative = inhibition) at 10uM"
1,CSc1nsc(SCC(=O)NCc2ccc(C)cc2)n1,10.1%
2,CN(Cc1cn[nH]c1-c1ccc(-c2ccccc2)cc1)CC1CCOCC1,-46.2%
3,COc1cc(NC(=O)C2CCC(CNc3c(N4CCC(C)CC4)c(=O)c3=O)CC2)cc(OC)c1 (centres unmarked),16.7%
4,O=C(c1cccs1)N1CCCC(N2CCN(c3ccc(F)cc3)CC2)C1 (centres unmarked),-65.7%
5,CCN(CC)CCn1c2c(c(SCC(=O)Nc3ccc4c(c3)OCO4)nc1=O)CCC2,-39.2%
6,Fc1ccc(CN2CCN(c3ncnc4scc(-c5ccccc5)c34)CC2)cc1,-39.9%
7,Cc1cc(C)cc(NC(=O)CCCSc2nc3ccccc3[nH]2)c1,-2.7%
8,CN1CCc2nc(SCC(=O)Nc3ccc(OC(F)(F)F)cc3)c(C#N)c(-c3cccs3)c2C1,-12.8%
9,CS(=O)(=O)N(CC(=O)N1CCN(c2cccc(Cl)c2)CC1)c1cccc(F)c1,-33.8%
10,O=C(CCNS(=O)(=O)c1ccccc1C(F)(F)F)NCCCSc1ccccc1,-18.1%
11,CC(=O)c1ccc(N2CCN(C(=O)CN3C(=O)NC4(CCCCC4)C3=O)CC2)c(F)c1,0.416%
12,CC(=O)NC(Cc1ccccc1C)C(=O)NC1CCN(C(=O)c2cccc(C)c2)CC1 (centres unmarked),34.5%
13,COCCCNC(=S)Nc1ccc(C)cc1[N+](=O)[O-],1.51%
14,O=C(C1CCCN(S(=O)(=O)c2cccc3nonc23)C1)N1CCC(Cc2ccccc2)CC1 (centres unmarked),-30.9%
15,CCCCn1c(SCc2cccc([N+](=O)[O-])c2)nc2ccsc2c1=O,10%
16,O=C1CC(c2ccccc2)CC(O)=C1C=NC1CCCCCC1 (centres unmarked),6.58%
17,CCc1ccc(N2CC(C(=O)OCC(=O)Nc3ccc(C(C)=O)cc3)CC2=O)cc1 (centres unmarked),-19.1%
18,COc1ccc(S(=O)(=O)n2c(CCN3CCOCC3)nc3ccccc32)cc1,-59.2%
19,COc1ccc(CN2CCN(Cc3cccc(OC)c3)C(CCO)C2)cc1 (centres unmarked),-45.8%
20,O=C(c1ccccc1F)N1CCN(c2ccc([N+](=O)[O-])c3ncccc23)CC1,-68.1%
21,COc1ccc(-n2c3c(cc(C(=O)NCc4ccco4)c2=O)C(=O)CC(C)(C)C3)cc1,-56.6%
22,CN(C)S(=O)(=O)c1cccc(NC(=O)COC(=O)CCC(=O)c2ccc(F)cc2)c1,-36%
23,CN(C)c1nc(-c2cccnc2)nc(-c2ccccc2)c1C#N,10.3%

row,Compound,"hERG current change (%, negative = inhibition) at 10uM"
1,COc1ccc(CN2CCCC(CNC(=O)c3ccc(F)cc3)C2)cc1OC (centres unmarked),-70.6%
2,Cc1ccc(-c2nc(CNC(=O)c3ccco3)cs2)cc1,-13.6%
3,CC(C)[C@H]1CN(C)CCN1Cc1cn(C)nc1-c1cccc(Cl)c1,-27%
4,COc1ccc(OC)c2c1C(=O)C(Cl)=C(Cl)C2=O,13.4%
5,Cn1c(=O)n(C)c2cc(S(=O)(=O)O)ccc21,4.49%
6,CCCCOCCCn1c(-c2ccco2)nc2nc3ccccc3nc21,-55.9%
7,COc1ccc(/C=N/NC(=O)c2cccc(Br)c2)cc1CN1CCOCC1,-82.4%
8,O=C(Nc1nc(-c2ccc(F)cc2)cs1)c1cccc(N2C(=O)CCC2=O)c1,9.67%
9,Cc1ccc(-c2noc(C3CCCN(C(=O)c4ccc(Cl)cc4)C3)n2)o1 (centres unmarked),-55.2%
10,OC(CCN1CCCCC1)c1ccc(-c2ccccc2)cc1 (centres unmarked),-56.4%
11,Cc1[nH]nc(-c2ccc(OCc3cnn(-c4ccccc4)c3)c(C)c2O)c1Oc1ccccc1,12%
12,COc1ccc(N=Cc2c(O)n(-c3ccc(OC)cc3)c(=O)c3ccccc23)cc1,15.2%
13,O=C(Cn1c(SCC(=O)NC2CCCC2)nnc1-c1ccncc1)Nc1ccc2c(c1)OCO2,-11.7%
14,CCCCn1nnnc1SCC(=O)N(CC)CC,10.4%
15,Cc1cc(Cl)ccc1NC(=O)CN1CCCC1,27.1%
16,COc1ccccc1N1CCN(S(=O)(=O)c2ccccc2F)CC1,-23.3%
17,CN(C)CCCNC(=S)N(Cc1cccs1)Cc1cc2cc3c(cc2[nH]c1=O)OCCO3,6.79%
18,COc1cc(C2NCC(c3ccc(Cl)cc3Cl)c3c2[nH]c2ccccc32)cc(OC)c1OC.Cl (centres unmarked),7.58%
19,Cc1[nH]n(-c2ccccc2)c(=O)c1N=Nc1ccc(C(=O)O)cc1,25.7%
20,O=C(COC(=O)CCNS(=O)(=O)c1cccc(C(F)(F)F)c1)NC(=O)NC1CCCCC1,-14.4%
21,O=C(O)Cn1c(=O)c2c3c(sc2n(Cc2ccccc2)c1=O)CCCC3,16.6%
22,Cc1ccc(NC2=Nc3ccccc3CS2)cc1,8.04%
23,CCOC(=O)c1c(NC(=O)c2ccccc2C(=O)O)sc2c1CCCC2,18%

row,Compound,"hERG current change (%, negative = inhibition) at 10uM"
1,Cc1ccc(CSc2nnc(C)c(=O)[nH]2)cc1,10.9%
2,COc1cc(C(CC(=O)Nc2ccccn2)N2Cc3ccccc3C2=O)cc(OC)c1OC (centres unmarked),-11.5%
3,Cc1c(CCO)c(=O)n(C)n1C(=O)c1ccc(F)cc1,2.6%
4,CC1CCC(NC(=O)CNC(=O)c2cccs2)CC1 (centres unmarked),7.33%
5,Cc1cc(CNC(=O)c2cccnc2Cl)c2ccccc2n1,-2.82%
6,COc1cc(CNC2CCCC2)c(Br)cc1OC1CCCC1.Cl,-45.9%
7,CCN(CC(=O)Nc1ccccc1OC)C(=O)c1ccc(N(C)S(=O)(=O)c2ccc(C)cc2)cc1,-62.2%
8,O=C(NNC(=O)c1cccc2ccccc12)c1ccccc1O,4.19%
9,CCOc1cc(CNCCO)cc(Br)c1OCc1ccccc1Cl.Cl,12.5%
10,Cc1nc2ccn(Cc3ccccc3)c(=O)c2cc1C(=O)N1CCN(c2ccc(F)cc2)CC1,-78.5%
11,O=C(c1c[nH]c2ccccc12)N1CCOCC1,8.48%
12,CCCC(=O)NC(=S)Nc1cccc(NC(=O)c2ccc(Cl)cc2Cl)c1,11.6%
13,Cc1ccc(Cn2nnnc2CN2CCC(O)(c3ccc(F)cc3)CC2)cc1,-7.64%
14,O=C(O)c1cnn2c(C(F)F)cc(C3CC3)nc12,3.73%
15,COc1ccc(Cn2c(O)c(C=Nc3ccc(C)cc3)c3ccccc3c2=O)cc1,2.35%
16,O=C(/C=C/c1ccc2ccccc2n1)N1CCN(S(=O)(=O)c2ccc(F)cc2)CC1,-52.4%
17,Cc1ccccc1CN1CCC(n2nccc2NC(=O)CCCc2ccccc2)CC1,-49.3%
18,Fc1ccc(OCCCCCCN2CCCC2)cc1,-9.37%
19,COc1ccc(S(=O)(=O)N2CCN(c3ccccc3OC)CC2)cc1OC,-2.71%
20,CCCn1c(=O)[nH]c(=O)c2c1nc(-c1ccc(C#N)cc1)n2CCOC,-2.78%
21,CN(C)CCN=Cc1c(O)n(CCC2=CCCCC2)c(=O)[nH]c1=O,-24.2%
22,O=C(C1CCN(S(=O)(=O)c2ccc(-n3cnnn3)cc2)CC1)N1CCN(c2ccccc2)CC1,-35.7%
23,CC(C)c1c(C(=O)N/N=C/c2ccsc2)nnn1-c1nonc1N,23.8%

row,Compound,"hERG current change (%, negative = inhibition) at 10uM"
1,Cc1cccn2c(=O)c3cc(S(=O)(=O)c4ccccc4)c(=N)n(Cc4cccnc4)c3nc12,-66.1%
2,O=C(NC(CO)Cc1ccccc1)c1ccccc1 (centres unmarked),-10.5%
3,COc1cc(N2C(=O)CC(=O)NC2=O)cc(OC)c1OC,17.1%
4,c1ccc(N2CCN(c3nc(-c4ccccn4)nc4ccccc34)CC2)cc1,-73.9%
5,O=C1CC(c2ccccc2)CC(O)=C1C=NCCN1CCN(Cc2ccccc2)CC1 (centres unmarked),-63.1%
6,Cc1ccc(-c2[nH]c3ccccc3c2SCCN)cc1,-27.6%
7,Cc1ccc(N2C(=O)SC(Cc3ccccc3)C2=O)cc1 (centres unmarked),13.7%
8,COc1ccc(-c2csc3nc(-c4ccccc4F)oc(=O)c23)cc1OC,-3.61%
9,N#C/C(=C\c1cn(-c2ccccc2)nc1-c1cccnc1)c1nnc2n1CCCCC2,-63.2%
10,Cl.O=C1CSC(c2ccc([N+](=O)[O-])cc2)N1CCN1CCCCC1 (centres unmarked),-94.9%
11,COc1ccc(NC(=O)COC(=O)C2CC(=O)N(Cc3ccc(C)cc3)C2)cc1 (centres unmarked),-12.7%
12,Cc1ccc(-n2nc3c(c2NC(=O)c2ccco2)CS(=O)(=O)C3)cc1,-25.7%
13,N#Cc1cnn2c(-c3ccccc3)ccnc12,2.49%
14,COc1cc(/C=C/c2cccc[n+]2C)ccc1OCC(=O)Nc1ccccc1C.[I-],8.13%
15,CC(C)C[C@H](NC(=O)c1nc[nH]c1C(=O)NC1CCN(C(=O)OC(C)(C)C)CC1)C(=O)OCc1ccccc1,3.48%
16,C/C(=N\NC(=O)c1cccc(Br)c1)c1cccc(NC(=O)c2ccc(C)o2)c1,-6.46%
17,COc1ccc(C(=O)C2CCCN(Cc3cccn3-c3ccccn3)C2)c(OC)c1 (centres unmarked),-74.6%
18,Cc1ccc(S(=O)(=O)C2(C(=O)N3CCCCCC3)CC2)cc1,-11.6%
19,CCn1cc(C(=O)NC2CCCCCC2)c(=O)c2cc(S(=O)(=O)N3CCCCC3)ccc21,8.24%
20,CCC1CCCCN1CCCn1c(=S)[nH]c2ccccc2c1=O (centres unmarked),-56.2%
